In the library only some 2.2% were active in any assay of this set; here they are far more common.
MEKK2wt PB1 HTS – raises or lowers MEK5 binding to wildtype human MEKK2 PB1 domain; bead flow cytometry, Alexa488-MEK5 binding to MEKK2 WT; actives lie on both sides; 290,000 compounds, 1.1% hits; Q9Y2U5; binding response (% of control), % at 10 µM; in the data active = binding response below about 67% or above about 130%
MEKK2mut PB1 HTS – signal of MEK5 binding to mutant human MEKK2 PB1 domain | 290,000 compounds, 0.35% hits | percent response, % at 10 µM | bead flow cytometry, Alexa488-MEK5 binding to MEKK2 mutant; in the data active = percent response above about 24%, passing the limit was not always enough
VLA-4 inh – inhibition in a human VLA-4 binding assay. P13612. VLA-4 expressing cells, ligand binding flow cytometry. inhibition, % (about 7 µM as worked out from the volumes in the protocol). 330,000 compounds, 0.2% hits. AID 2557; in the data active = inhibition above about 50%
MEKK3 PB1 HTS – MEKK3-MEK5 PB1 interaction, increase or decrease | Q99759 | bead-based flow cytometry, Alexa488-MEK5 binding to MEKK3; actives lie on both sides; 0 = blocked by unlabeled MEK5, 100 = vehicle | binding response (% of control), % at 10 µM | 290,000 compounds, 1.4% hits;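 active = binding response more than 3 SD above or below the average of its plate-row segment, actives on both sides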;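 also: Alexa488 bead fluorescence after subtracting the streptavidin-only scavenger bead signal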
Target sequence (Q99759 whole entry, looked up): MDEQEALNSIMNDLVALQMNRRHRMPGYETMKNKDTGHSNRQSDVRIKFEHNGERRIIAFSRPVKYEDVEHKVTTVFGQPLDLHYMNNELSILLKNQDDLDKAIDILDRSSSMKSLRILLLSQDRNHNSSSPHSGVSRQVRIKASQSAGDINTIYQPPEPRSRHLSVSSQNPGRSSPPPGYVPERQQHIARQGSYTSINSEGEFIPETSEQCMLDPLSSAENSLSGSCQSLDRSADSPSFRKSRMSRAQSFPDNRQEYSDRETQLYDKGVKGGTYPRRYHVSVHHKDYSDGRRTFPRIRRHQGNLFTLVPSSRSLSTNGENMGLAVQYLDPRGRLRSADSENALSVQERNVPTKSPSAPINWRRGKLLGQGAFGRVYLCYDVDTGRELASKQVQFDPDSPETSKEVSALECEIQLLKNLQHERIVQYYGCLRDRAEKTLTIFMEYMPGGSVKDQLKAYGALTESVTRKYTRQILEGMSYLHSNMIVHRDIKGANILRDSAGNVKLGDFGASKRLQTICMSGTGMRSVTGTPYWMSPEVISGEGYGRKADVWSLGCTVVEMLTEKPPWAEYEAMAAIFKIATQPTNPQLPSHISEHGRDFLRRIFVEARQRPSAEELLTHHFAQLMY
MEKK2wt confirm – raises or lowers MEK5 binding to wildtype human MEKK2, retest; 5,900 compounds, 2.4% hits; shares compounds with MEKK3 PB1 HTS; AID 1892; bead flow cytometry, Alexa488-MEK5 binding to MEKK2 WT; actives lie on both sides; binding response (% of control), % at 10 µM; in the data active = binding response below about 16% or above about 210%; inactive = in between
MEKK2mut confirm – signal of MEK5 binding to mutant human MEKK2, retest; shares compounds with MEKK3 PB1 HTS; bead flow cytometry, Alexa488-MEK5 binding to MEKK2 mutant; 5,900 compounds, 2% hits; percent response, % at 10 µM; in the data active = percent response mostly above about 71%, no sharp cut-off; inactive = mostly below about 38%;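 also: higher means compound restores mutant binding toward wildtype level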
MEKK3-MEK5 inh – confirmation of inhibitors of MEK5 binding to human MEKK3; shares compounds with MEKK3 PB1 HTS; bead flow cytometry, Alexa488-MEK5 binding to MEKK3; hits give low values; binding response (% of control), % at 10 µM; 5,900 compounds, 1.8% hits;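 active = binding response below 72% of control, or above a set upper limit, though filed actives all read lower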;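 also: lower values mean stronger disruption of MEK5 binding to MEKK3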
Each line names hits and unclear results; the compound was inactive in the other large screens (follow-up assays come after a bar, where shown); [ ] = remark or other dose.

COc1ccc(CCc2nnc(CCC(=O)NCc3cc(C(C)C)no3)o2)cc1	none
CN(C)S(=O)(=O)N(CCN1CCOCC1)Cc1ccccc1F	MEKK2mut PB1 HTS 24 | MEKK2wt confirm inactive | MEKK2mut confirm inactive | MEKK3-MEK5 inh inactive
COc1ccc(CNC(=O)Nc2cccs2)cc1OC	none
COc1ccccc1C(=O)C1CCCN(C(=O)c2cccnc2SC)C1 (centres undefined)	MEKK2wt PB1 HTS 632.0, MEKK2mut PB1 HTS 541.0, MEKK3 PB1 HTS 128.0 | MEKK2wt confirm inactive | MEKK2mut confirm inactive | MEKK3-MEK5 inh inactive
Cc1ccc(Cc2nnc3n(-c4ccccc4)nc(C(=O)c4ccccc4)n3c2=O)cc1	MEKK3 PB1 HTS 65[inhibitor] | MEKK2wt confirm inactive | MEKK2mut confirm inactive | MEKK3-MEK5 inh inactive
CC1(C)CC(=O)C2=C(C1)N(c1ncn[nH]1)C(N)=C(C#N)C2c1ccccc1 (centres undefined)	MEKK3 PB1 HTS 137 | MEKK2wt confirm inactive | MEKK2mut confirm inactive | MEKK3-MEK5 inh inactive
Oc1c(Br)cc(Cl)cc1C=Nc1ccc(N2CCOCC2)cc1	MEKK2wt PB1 HTS 54[inhibitor] | MEKK2wt confirm inactive | MEKK2mut confirm inactive | MEKK3-MEK5 inh inactive
O=C(NC1CC2CCCC(C1)N2Cc1ccco1)NC12CC3CC(CC(C3)C1)C2 (centres undefined)	MEKK3 PB1 HTS 132 | MEKK2wt confirm inactive | MEKK2mut confirm inactive | MEKK3-MEK5 inh inactive
COc1cc(S(=O)(=O)n2nc(C)cc2C)c(OC)cc1Cl	MEKK2wt PB1 HTS -2.0[inhibitor], MEKK3 PB1 HTS 2.0[inhibitor] | MEKK2wt confirm inactive | MEKK2mut confirm inactive | MEKK3-MEK5 inh inactive
Cc1nonc1NC(=O)CSc1nnnn1-c1ccccc1	none
CC(=O)Nc1cc(C(=O)N(C)Cc2ccco2)ccc1Sc1ccc(Cl)cc1	MEKK3 PB1 HTS 142 | MEKK2wt confirm inactive | MEKK2mut confirm inactive | MEKK3-MEK5 inh inactive
S=C(NC1CCCCC1)N(CCc1ccccc1)CCc1ccccc1	MEKK2mut PB1 HTS 51 | MEKK2wt confirm inactive | MEKK2mut confirm inactive | MEKK3-MEK5 inh inactive
CCSc1cnn(-c2ccccc2)c(=O)c1Cl	none (no result: MEKK2wt PB1 HTS, MEKK2mut PB1 HTS, MEKK3 PB1 HTS)
CCOc1ccc(CNCCc2ccc(S(N)(=O)=O)cc2)cc1	none
CCCC1=C(C(=O)OCC)C(c2ccc(OC)c(C)c2OC)C(C#N)=C(N)O1 (centres undefined)	none
CC(=O)c1cccc(N/C=C\C(=O)c2ccc(C)cc2)c1	MEKK3 PB1 HTS 135 | MEKK2wt confirm inactive | MEKK2mut confirm inactive | MEKK3-MEK5 inh inactive
CCOc1ccc(/C=N/n2c(C3CCCCC3)n[nH]c2=S)cc1	none
Nc1ccc2nc[nH]c2c1	none
Cc1ccc2cc(C#N)c(SCC(=O)NCc3ccco3)nc2c1	MEKK2wt PB1 HTS 2.0[inhibitor], MEKK3 PB1 HTS 2.0[inhibitor] | MEKK2wt confirm inactive | MEKK2mut confirm inactive | MEKK3-MEK5 inh inactive
Cc1cccc(C)c1Nc1ncnc(N)c1[N+](=O)[O-]	MEKK2mut PB1 HTS 51 | MEKK2wt confirm inactive | MEKK2mut confirm inactive | MEKK3-MEK5 inh inactive
CN1CCN(c2cc(-c3ccccc3)nc3cc(-c4ccc(F)cc4)nn23)CC1	MEKK2wt PB1 HTS 152, MEKK2mut PB1 HTS 34 | MEKK2wt confirm inactive | MEKK2mut confirm inactive | MEKK3-MEK5 inh inactive
CCC[C@@H]1C[C@@H](C(=O)N[C@@H](C2O[C@H](SC)[C@H](O)[C@@H](O)[C@H]2O)[C@H](C)Cl)N(C)C1 (some centres undefined)	MEKK3 PB1 HTS 50[inhibitor] | MEKK2wt confirm inactive | MEKK2mut confirm inactive | MEKK3-MEK5 inh inactive
Cc1cc(C(=O)Cn2cnc3cc(F)ccc3c2=O)c(C)n1C1CC1	none (no result: MEKK2wt PB1 HTS, MEKK2mut PB1 HTS, MEKK3 PB1 HTS)
COc1cc(C(=O)NCCC(=O)NCCN2CCCCCC2)cc(OC)c1OC	MEKK2wt PB1 HTS 143 | MEKK2wt confirm inactive | MEKK2mut confirm inactive | MEKK3-MEK5 inh inactive
CCOc1ccccc1NC(=O)CSc1nncc2ccccc12	none
CCNc1nc(NCC)nc(N(C)/N=C/c2ccco2)n1	none
Cc1ccc2ncnc(-c3ccccc3)c2c1	none
O=C(NCCCN1CCCC1)c1ccc2c(c1)N(Cc1cccc(Cl)c1)C(=O)c1ccccc1S2=O (centres undefined)	none
O=C(COC(=O)C1=COCCO1)Nc1cc(Cl)c(Cl)cc1Cl	none (no result: MEKK2wt PB1 HTS, MEKK2mut PB1 HTS, MEKK3 PB1 HTS)
CCN(CC)CCN(C(=O)c1ccc(Br)s1)c1nc2cc3c(cc2s1)OCCO3	MEKK2wt PB1 HTS 138.0 | MEKK2wt confirm inactive | MEKK2mut confirm inactive | MEKK3-MEK5 inh inactive
Cc1cc(C)c(OCC(=O)OCC(=O)NCC2CCCCC2)c(C)c1	none (no result: MEKK2wt PB1 HTS, MEKK2mut PB1 HTS, MEKK3 PB1 HTS)
CCCCC(=O)Nc1nnn(CCC)n1	none
COc1cc(NS(=O)(=O)c2ccc(NC(=S)NC(=O)C(C)(C)C)cc2)nc(OC)n1	MEKK3 PB1 HTS 38[inhibitor] | MEKK2wt confirm inactive | MEKK2mut confirm inactive | MEKK3-MEK5 inh inactive
CCNC(=S)NC1CC2CCCC(C1)N2Cc1ccco1 (centres undefined)	MEKK3 PB1 HTS 81[inhibitor] | MEKK2wt confirm inactive | MEKK2mut confirm inactive | MEKK3-MEK5 inh inactive
C=CCC(C(=O)NC(C)c1ccccc1)C(=O)NC(C)c1ccccc1 (centres undefined)	none
On1c(-c2ccccc2Cl)nc2ccccc21	MEKK3 PB1 HTS 132 | MEKK2wt confirm inactive | MEKK2mut confirm inactive | MEKK3-MEK5 inh inactive
COc1ccc2[nH]c(C)cc(=O)c2c1	none
OC(COCC1COc2ccccc2O1)CN1CCc2ccccc2C1 (centres undefined)	none
CN(C(=O)CSc1nnnn1-c1ccc(O)cc1)C1CCCCC1	none (no result: MEKK2wt PB1 HTS, MEKK2mut PB1 HTS, MEKK3 PB1 HTS)
Cc1ccc2nc(SCC(=O)NCc3ccco3)c(C#N)cc2c1	none
COCc1cc(=O)n2[nH]c(-c3cccs3)cc2n1	none
COc1ccc(-c2nn(-c3ccccc3)cc2CN(C)CCn2ccnc2C)c(F)c1	MEKK3 PB1 HTS 44[inhibitor] | MEKK2wt confirm inactive | MEKK2mut confirm inactive | MEKK3-MEK5 inh inactive
Cc1ccc(CN2CCSc3ccc(C(=O)NCc4ccco4)cc32)cc1	MEKK2wt PB1 HTS 58[inhibitor], MEKK3 PB1 HTS 56[inhibitor] | MEKK2wt confirm inactive | MEKK2mut confirm inactive | MEKK3-MEK5 inh inactive
O=C(CSc1ccc2nnc(-c3ccc(Cl)cc3)n2n1)N1CCCc2ccccc21	none
O=C1CCc2cc(NS(=O)(=O)c3ccccc3)cc3c2N1CC3	none (no result: MEKK2wt PB1 HTS, MEKK2mut PB1 HTS, MEKK3 PB1 HTS)
CCOc1ccccc1C1CC(=O)Nc2cc(C)c(C)cc21 (centres undefined)	none
CC(=O)c1ccc(S(=O)(=O)NC2CC(=O)N(c3ccc(Cl)cc3)C2)cc1 (centres undefined)	none (no result: MEKK2wt PB1 HTS, MEKK2mut PB1 HTS, MEKK3 PB1 HTS)
Cc1cnc(C(=O)Nc2ccccc2F)cn1	MEKK2wt PB1 HTS 1.0[inhibitor], MEKK3 PB1 HTS 2.0[inhibitor] | MEKK2wt confirm inactive | MEKK2mut confirm inactive | MEKK3-MEK5 inh inactive
